# Data taken from PubChem BioAssay (Tox21).
# Calls of active or inactive are those of the source. Calls follow the shape of the dose curve; as a rule, active = well fitted activation curve with a large enough effect in the repeat runs; inconclusive = weak or mixed curves; inactive = flat fitted curve, though single readings scatter.
# Assay: Caspase-3/7 induction in CHO-K1 cells by small molecules, qHTS assay (AID 1346980); also: nearly all actives have a fitted effect of over 15% in size
# Settings: CHO-K1 caspase-3/7 induction, Caspase-Glo luminescence, 17 h; series mostly up to 92.4 µM; caspase-3/7 activation: at the top concentration
# Source text: National Center for Advancing Translational Sciences [NCATS]
# NIH Chemical Genomics Center [NCGC]
# U.S. Environmental Protection Agency [EPA]
# National Institutes of Environmental Health Sciences [NIEHS]
# National Toxicology Program [NTP]
# Apoptosis is a process of programmed cell death and plays a central role in the development of multicellular organisms. It is a highly regulated process and induces cell death by activating caspases, which are the members of cysteine aspartic acid-specific protease (caspase) family. Caspases involved in apoptosis are classified by their mechanism of action as initiator caspases (caspase-2, -8, -9 and -10) and executioner caspases (caspase-3, -6, and -7). Inhibition of apoptosis results in number of cancers, autoimmune diseases, inflammatory diseases and viral infection. To identify small molecule compounds that induce apoptosis, a homogeneous, luminescent Caspase-Glo 3/7 assay was used. Wild type CHO-K1 cells were used to screen Tox21 libraries for identifying caspase-3/7 activity inducers.
# CHO-K1 cells were dispensed at 1,500 per well in 5uL of culture medium into white solid bottom 1536-well plates (Corning Life Sciences, Corning, NY) using a Multidrop Combi (Thermo Scientific, Waltham, MA) dispenser. The assay plates were incubated at 37 C and 5% CO2 for 5hr, and then 23nL of compounds dissolved in DMSO and positive control were transferred using a Pintool station (Wako, San Diego, CA). The assay plates were incubated at 37C and 5% CO2 for 17hr. For caspase-3/7 activity read, 4uL of Caspase-Glo 3/7 reagent (Promega Corporation, Madison, WI) was added to each well of the assay plates using Flying Reagent Dispenser (FRD, Aurora Discovery, San Diego, CA) and incubated the assay plates at room temperature for 30min. The luminescence signal was quantified using a ViewLux plate reader (Perkin Elmer, Shelton, CT).
# % is scaled to controls: 0 for no effect and ±100 for the full control effect; potency is read from the fitted curve at half-maximal effect.
Structure (SMILES),caspase-3/7 activation,Potency
O=c1[nH]c2ccccc2n1CCCN1CCN(C(c2ccccc2)c2ccccc2)CC1,3.34% [at 42.5 µM] (inactive),–
CC(C)Cn1cnc2c(N)nc3ccccc3c21,0.247% [at 19 µM] (inactive),–
CCCCCCCCCCCCCC[N+](C)(C)C,–,inactive
O=c1oc2cc(O)ccc2c2oc3cc(O)ccc3c12,-5.65% (inactive),–
Clc1ccnc(Cl)n1,0.287% (inactive),–
Fc1ccc(C(c2ccc(F)cc2)N2CCNCC2)cc1,-0.473% [at 42.5 µM] (inactive),–
NC(=O)c1cccc([N+](=O)[O-])c1,2.5% (inactive),–
Clc1sc(Cl)c(Cl)c1Cl,-0.102% (inactive),–
CC(CO)Oc1ccccc1 (stereo not given),-0.83% (inactive),–
CCC(CC)(CC(=O)Nc1cccc(/C=C/c2nc(C3CCC3)cs2)c1)C(=O)O,-1.72% [at 42.5 µM] (inactive),–
O=S(=O)(O)c1ccccc1/C=C/c1ccc(-c2ccc(/C=C/c3ccccc3S(=O)(=O)O)cc2)cc1,5.56% (inactive),–
COc1cc2nc(N3CCN(C(=O)c4ccco4)CC3)nc(N)c2cc1OC,0.614% [at 19 µM] (inactive),–
C=C(C)C(=O)OCCCCCCCCCC,-4.61% (inactive),–
CCCCCCCCCCCCOCCOCCOCCOCCOCCOCCOCCOCCOCCO,4.95% [at 42.5 µM] (inactive),–
S=c1nccc[nH]1,0.688% (inactive),–
C#C[C@]1(O)CC[C@H]2[C@@H]3[C@H](C)CC4=C(CCC(=O)C4)[C@H]3CC[C@@]21C,-3.88% [at 42.5 µM] (inactive),–
CCC(CC)C(C)CCOC(C)=O (stereo not given),0.298% (inactive),–
CN(C)Cc1cc(C(C)(C)C)c(O)c(C(C)(C)C)c1,0.983% (inactive),–
CCN(CC)C(=O)c1cc(S(=O)(=O)Cc2ccccc2)c(N2CCC(c3ccccc3)CC2)cc1N(CC)CCN(C)C,–,24.1 µM (active)
O=C(O)CN(CCN(CC(=O)O)CC(=O)O)CC(=O)O,-0.0599% [at 3.27 µM] (inactive),–

Structure (SMILES),caspase-3/7 activation,Potency
C[C@@H](O)[C@H](N)C(=O)O,-0.26% [at 19 µM] (inactive),–
CC(C)(C)C1CCC(=O)CC1,0.455% (inactive),–
CC(C)CCOC(=O)/C=C/c1ccccc1,0.276% (inactive),–
Cc1cccc2cccnc12,-0.0616% (inactive),–
C#CC1(O)CC[C@H]2[C@@H]3CCC4=CCCC[C@@H]4[C@H]3CC[C@@]21C (stereo not given in full),–,inactive
C=CC(=O)Nc1cc2c(Nc3ccc(F)c(Cl)c3)ncnc2cc1OCCCN1CCOCC1,0.796% [at 42.5 µM] (inactive),–
Nc1ccc(C(=O)O)c(O)c1,-0.534% [at 42.5 µM] (inactive),–
O=C(/C=C/c1ccccc1)OC/C=C/c1ccccc1,1.02% (inactive),–
O=C1CCCCCCCCCCCCCCCO1,-0.628% (inactive),–
Cc1ccc(O)c(O)c1,8.1% (inactive),–
OC/C=C/CO,-1.68% (inactive),–
CCCCC/C=C\C/C=C\CCCCCCCC(=O)O,–,inactive
C=CCn1c(=O)n(CC=C)c(=O)n(CC=C)c1=O,1.13% (inactive),–
CCCCCCCCCCCCCCCC[N+](C)(C)CC,–,inactive
C#C[C@]1(OC(C)=O)CC[C@H]2[C@@H]3CCC4=C[C@@H](OC(C)=O)CC[C@@H]4[C@H]3CC[C@@]21C,-1.39% [at 42.5 µM] (inactive),–
CCOc1ccc2ccccc2c1C(=O)N[C@@H]1C(=O)N2[C@@H]1SC(C)(C)[C@@H]2C(=O)O,3.2% [at 42.5 µM] (inactive),–
C[C@H]1NCc2cc(-c3ccc4c(=O)c(C(=O)O)cn(C5CC5)c4c3OC(F)F)ccc21,0.0016% [at 19 µM] (inactive),–
CNC(=O)c1ccccc1Sc1ccc2c(/C=C/c3ccccn3)n[nH]c2c1,-6.26% [at 42.5 µM] (inactive),–
Nc1ccc(Oc2ccc(Cl)cc2)cc1,0.184% (inactive),–
OC[C@H]1O[C@H](O[C@H]2O[C@H](CO)[C@@H](O)[C@H](O)[C@H]2O)[C@H](O)[C@@H](O)[C@@H]1O,-0.0322% (inactive),–
